Source: the supplement of paper PMC11732987, “Enantioselective OTUD7B fragment discovery through chemoproteomics screening and high-throughput optimisation” (Communications Chemistry, 2025)

What was measured:
Assay in all cases: log2 ratio of Biotin-Ahx-Ub-VS probe labelling (fragment/DMSO); higher = less target engagement (more negative = stronger competition), active = hit call of the paper (q ≤ 0.05, log2 ratio ≤ -1)
Details in all cases: compound concentration: 200 uM; treatment time: 3 h
OTUD6B = target: T1, OTUD6B (UniProt Q8N6M0)
T1 sequence (whole entry): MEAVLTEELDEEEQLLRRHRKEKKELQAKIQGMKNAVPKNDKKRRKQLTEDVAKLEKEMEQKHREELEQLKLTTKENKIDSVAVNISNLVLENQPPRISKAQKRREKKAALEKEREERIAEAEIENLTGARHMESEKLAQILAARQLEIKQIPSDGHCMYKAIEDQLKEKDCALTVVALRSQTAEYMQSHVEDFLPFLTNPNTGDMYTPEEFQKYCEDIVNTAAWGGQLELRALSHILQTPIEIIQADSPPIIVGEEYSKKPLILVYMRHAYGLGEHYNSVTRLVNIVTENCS
Procedure, shortened: (§1)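 Average log2 ratios of fragment over vehicle were obtained by unpaired t-test from global-median-normalised Spectronaut label-free quantities. Proteins with ≥2 unique peptides were included. HEK293T lysate (495 µg per sample) was treated in triplicate with fragment at 200 µM or vehicle for 3 h, then with Biotin-Ahx-Ub-VS at 0.5 µM final for 1 h, and labelled DUBs were NeutrAvidin-enriched and run by diaPASEF LC-MS/MS.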

OTUD7B = target: T2, OTUD7B (UniProt Q6GQQ9)
T2 sequence (whole entry): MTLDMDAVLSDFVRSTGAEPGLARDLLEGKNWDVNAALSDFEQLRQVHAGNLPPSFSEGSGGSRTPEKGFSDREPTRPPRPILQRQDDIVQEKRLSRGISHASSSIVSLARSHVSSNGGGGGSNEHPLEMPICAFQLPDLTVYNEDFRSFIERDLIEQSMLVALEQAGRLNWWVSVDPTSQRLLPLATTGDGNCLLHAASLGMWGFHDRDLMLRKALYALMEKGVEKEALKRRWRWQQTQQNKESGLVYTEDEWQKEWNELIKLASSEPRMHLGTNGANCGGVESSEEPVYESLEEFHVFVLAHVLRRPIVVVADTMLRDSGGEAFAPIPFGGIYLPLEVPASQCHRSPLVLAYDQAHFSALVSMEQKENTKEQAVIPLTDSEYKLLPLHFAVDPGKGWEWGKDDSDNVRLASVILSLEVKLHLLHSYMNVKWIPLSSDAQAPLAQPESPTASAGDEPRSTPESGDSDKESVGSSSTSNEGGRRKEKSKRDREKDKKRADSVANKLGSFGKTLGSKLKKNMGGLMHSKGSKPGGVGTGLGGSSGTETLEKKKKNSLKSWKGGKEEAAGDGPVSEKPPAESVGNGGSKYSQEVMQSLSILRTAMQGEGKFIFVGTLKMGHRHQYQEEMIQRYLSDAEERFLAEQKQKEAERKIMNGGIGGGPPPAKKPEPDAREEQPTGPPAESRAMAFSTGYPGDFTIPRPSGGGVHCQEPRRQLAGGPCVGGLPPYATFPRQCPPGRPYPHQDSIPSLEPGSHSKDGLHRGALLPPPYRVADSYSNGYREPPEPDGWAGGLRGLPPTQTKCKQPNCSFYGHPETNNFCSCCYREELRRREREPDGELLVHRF
Procedure, shortened: as §1

PRPF8 = PRPF8 (UniProt Q6P2Q9)
Procedure, shortened: as §1

PSMD7 = target: T3, PSMD7 (UniProt P51665)
T3 sequence (whole entry): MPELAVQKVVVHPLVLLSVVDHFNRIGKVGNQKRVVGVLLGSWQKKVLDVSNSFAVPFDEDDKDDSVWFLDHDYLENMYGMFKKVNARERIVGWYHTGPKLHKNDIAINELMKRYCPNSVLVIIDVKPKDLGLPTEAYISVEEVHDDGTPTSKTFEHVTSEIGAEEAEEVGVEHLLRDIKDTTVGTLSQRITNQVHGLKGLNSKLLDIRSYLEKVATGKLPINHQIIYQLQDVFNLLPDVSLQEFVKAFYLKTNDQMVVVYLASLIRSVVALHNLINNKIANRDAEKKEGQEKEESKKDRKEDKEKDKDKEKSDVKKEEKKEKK
Procedure, shortened: as §1

UCHL1 = UCHL1 (UniProt P09936)
UCHL1, sequence (P09936 whole entry, looked up): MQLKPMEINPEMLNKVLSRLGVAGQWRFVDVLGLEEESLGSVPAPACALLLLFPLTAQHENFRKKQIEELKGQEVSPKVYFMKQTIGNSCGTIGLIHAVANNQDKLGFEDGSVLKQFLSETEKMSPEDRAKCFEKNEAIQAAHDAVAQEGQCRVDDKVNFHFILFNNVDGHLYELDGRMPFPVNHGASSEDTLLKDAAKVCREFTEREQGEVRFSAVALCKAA
Procedure, shortened: as §1

UCHL3 = target: T4, UCHL3 (UniProt P15374)
T4 sequence (whole entry): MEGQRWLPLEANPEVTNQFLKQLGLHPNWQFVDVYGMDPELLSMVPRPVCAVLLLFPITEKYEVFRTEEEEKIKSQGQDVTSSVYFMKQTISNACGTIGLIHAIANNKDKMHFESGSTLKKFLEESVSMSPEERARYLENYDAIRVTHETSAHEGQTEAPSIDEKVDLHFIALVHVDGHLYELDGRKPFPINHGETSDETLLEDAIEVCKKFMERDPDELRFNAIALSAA
Procedure, shortened: as §1

UCHL5 = target: T5, UCHL5 (UniProt Q9Y5K5)
T5 sequence (whole entry): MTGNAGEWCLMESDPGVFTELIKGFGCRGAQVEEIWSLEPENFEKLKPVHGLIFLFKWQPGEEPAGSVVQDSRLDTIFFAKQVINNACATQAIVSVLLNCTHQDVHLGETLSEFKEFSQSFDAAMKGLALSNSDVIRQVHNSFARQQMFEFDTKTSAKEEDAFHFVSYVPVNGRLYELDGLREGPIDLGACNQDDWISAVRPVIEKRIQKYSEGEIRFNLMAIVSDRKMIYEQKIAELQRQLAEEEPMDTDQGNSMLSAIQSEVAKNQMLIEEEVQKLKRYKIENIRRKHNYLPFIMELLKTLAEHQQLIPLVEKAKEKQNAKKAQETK
Procedure, shortened: as §1

USP10 = USP10 (UniProt Q14694)
USP10, sequence (Q14694 whole entry): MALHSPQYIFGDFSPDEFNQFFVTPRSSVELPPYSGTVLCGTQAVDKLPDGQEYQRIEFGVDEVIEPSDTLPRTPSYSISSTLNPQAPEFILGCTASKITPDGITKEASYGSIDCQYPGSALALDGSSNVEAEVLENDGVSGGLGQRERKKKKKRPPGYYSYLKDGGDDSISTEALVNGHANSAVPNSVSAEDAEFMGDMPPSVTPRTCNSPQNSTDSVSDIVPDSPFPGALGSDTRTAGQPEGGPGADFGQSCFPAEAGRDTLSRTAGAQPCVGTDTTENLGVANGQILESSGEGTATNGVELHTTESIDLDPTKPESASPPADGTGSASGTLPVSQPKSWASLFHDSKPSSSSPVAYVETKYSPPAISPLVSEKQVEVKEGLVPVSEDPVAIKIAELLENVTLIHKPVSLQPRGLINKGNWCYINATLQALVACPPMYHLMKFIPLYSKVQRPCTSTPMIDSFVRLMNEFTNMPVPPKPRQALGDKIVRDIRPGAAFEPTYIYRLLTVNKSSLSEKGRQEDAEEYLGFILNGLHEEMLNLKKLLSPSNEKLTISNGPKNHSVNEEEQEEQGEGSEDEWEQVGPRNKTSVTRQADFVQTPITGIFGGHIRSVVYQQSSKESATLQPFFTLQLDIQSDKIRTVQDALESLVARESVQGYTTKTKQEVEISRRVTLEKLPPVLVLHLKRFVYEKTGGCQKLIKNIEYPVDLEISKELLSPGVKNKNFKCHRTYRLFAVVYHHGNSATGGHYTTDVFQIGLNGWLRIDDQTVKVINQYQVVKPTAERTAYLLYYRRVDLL
Procedure, shortened: as §1

USP15 = target: T6, USP15 (UniProt Q9Y4E8)
T6 sequence (whole entry): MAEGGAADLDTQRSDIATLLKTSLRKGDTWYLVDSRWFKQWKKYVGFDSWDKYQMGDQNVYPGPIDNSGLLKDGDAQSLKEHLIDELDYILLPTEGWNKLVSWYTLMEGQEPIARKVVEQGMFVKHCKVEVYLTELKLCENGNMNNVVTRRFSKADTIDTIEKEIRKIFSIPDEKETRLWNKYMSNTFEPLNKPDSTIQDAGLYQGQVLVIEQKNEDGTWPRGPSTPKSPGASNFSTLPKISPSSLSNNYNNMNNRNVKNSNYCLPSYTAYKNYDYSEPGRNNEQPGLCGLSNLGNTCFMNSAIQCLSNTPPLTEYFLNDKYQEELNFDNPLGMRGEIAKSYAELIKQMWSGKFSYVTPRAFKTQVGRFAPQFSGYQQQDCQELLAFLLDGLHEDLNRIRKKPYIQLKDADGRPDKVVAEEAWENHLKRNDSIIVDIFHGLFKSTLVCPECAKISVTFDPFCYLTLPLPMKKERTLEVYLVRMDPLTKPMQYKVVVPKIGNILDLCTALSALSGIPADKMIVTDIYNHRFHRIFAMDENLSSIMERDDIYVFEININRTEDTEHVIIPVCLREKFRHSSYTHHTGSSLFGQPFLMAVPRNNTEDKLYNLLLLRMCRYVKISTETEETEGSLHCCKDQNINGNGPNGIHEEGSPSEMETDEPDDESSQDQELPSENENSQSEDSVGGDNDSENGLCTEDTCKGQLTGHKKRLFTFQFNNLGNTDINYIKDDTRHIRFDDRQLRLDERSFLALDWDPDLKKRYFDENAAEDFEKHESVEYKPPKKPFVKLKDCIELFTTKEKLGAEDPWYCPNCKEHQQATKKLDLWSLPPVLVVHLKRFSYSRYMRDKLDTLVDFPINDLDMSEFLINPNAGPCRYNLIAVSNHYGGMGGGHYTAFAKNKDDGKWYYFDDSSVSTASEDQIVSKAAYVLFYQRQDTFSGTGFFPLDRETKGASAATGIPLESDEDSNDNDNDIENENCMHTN
Procedure, shortened: as §1

USP16 = USP16 (UniProt Q9Y5T5)
USP16, sequence (Q9Y5T5 whole entry, looked up): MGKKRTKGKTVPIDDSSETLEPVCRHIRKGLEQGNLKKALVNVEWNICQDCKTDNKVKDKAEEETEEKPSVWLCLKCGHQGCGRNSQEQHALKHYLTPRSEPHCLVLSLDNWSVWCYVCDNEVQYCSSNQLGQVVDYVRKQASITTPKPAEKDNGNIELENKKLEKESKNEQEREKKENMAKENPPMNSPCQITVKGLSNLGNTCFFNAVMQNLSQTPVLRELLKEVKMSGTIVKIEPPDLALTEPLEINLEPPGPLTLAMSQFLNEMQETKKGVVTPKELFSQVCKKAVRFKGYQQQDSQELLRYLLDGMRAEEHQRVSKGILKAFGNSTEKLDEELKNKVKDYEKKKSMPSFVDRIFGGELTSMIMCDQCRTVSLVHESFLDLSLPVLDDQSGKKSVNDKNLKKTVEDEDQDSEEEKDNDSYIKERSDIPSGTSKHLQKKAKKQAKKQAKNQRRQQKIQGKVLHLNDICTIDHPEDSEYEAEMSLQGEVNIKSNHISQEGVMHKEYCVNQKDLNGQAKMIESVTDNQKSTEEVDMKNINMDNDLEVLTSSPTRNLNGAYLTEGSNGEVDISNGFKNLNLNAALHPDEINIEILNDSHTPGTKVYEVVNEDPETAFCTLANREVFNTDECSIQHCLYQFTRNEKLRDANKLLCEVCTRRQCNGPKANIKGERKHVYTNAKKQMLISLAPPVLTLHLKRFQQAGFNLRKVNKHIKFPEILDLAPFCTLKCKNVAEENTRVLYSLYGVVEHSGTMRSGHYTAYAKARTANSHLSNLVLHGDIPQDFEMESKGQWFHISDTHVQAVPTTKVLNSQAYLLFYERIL
Procedure, shortened: as §1

Measured: log2 ratio of Biotin-Ahx-Ub-VS probe labelling

COc1cccc(CN(C)C(=O)CCl)c1
active: UCHL1 -1.22
inactive: OTUD6B -0.198 | OTUD7B -0.364 | PRPF8 -0.0045 | PSMD7 -0.109 | UCHL3 0.229 | UCHL5 -0.0244 | USP10 -0.22 | USP15 -0.251 | USP16 0.142
